From PubChem BioAssay (NCATS)
Active and inactive are the calls of the source. Calls come from the whole dose curve; as a rule, active = well fitted curve in the direction sought with a large enough effect; inconclusive = small, poorly fitted or top-dose-only effect, or another doubt; inactive = no such curve, though single readings can be large or run the other way.

target: Alpha-galactosidase (Coffea arabica) (UniProt Q42656); test: Counterscreen for Glucocerebrosidase Inhibitors: qHTS Assay for Coffee Bean alpha-Galactosidase at pH 4.5 (AID 957); conditions: purified coffee bean alpha-galactosidase, fluorogenic substrate; series mostly up to 76.9 µM; activity change, negative = inhibition: at the top concentration;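 note: plate controls were enzyme alone for no effect and no enzyme for full effect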
Method in brief: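 Fluorogenic qHTS at pH 4.5 (citrate buffer with Tween-20): 2 nM enzyme, 80 uM 4-MU-alpha-galactoside substrate, compound titrated 0.7 nM to 77 uM, 20 min room temperature. Glycine/NaOH stop; 4-MU read Ex 365/Em 440; Hill-equation AC50 against no-enzyme and enzyme controls.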

Chain of Alpha-galactosidase (Coffea arabica) (Q42656 whole entry, looked up): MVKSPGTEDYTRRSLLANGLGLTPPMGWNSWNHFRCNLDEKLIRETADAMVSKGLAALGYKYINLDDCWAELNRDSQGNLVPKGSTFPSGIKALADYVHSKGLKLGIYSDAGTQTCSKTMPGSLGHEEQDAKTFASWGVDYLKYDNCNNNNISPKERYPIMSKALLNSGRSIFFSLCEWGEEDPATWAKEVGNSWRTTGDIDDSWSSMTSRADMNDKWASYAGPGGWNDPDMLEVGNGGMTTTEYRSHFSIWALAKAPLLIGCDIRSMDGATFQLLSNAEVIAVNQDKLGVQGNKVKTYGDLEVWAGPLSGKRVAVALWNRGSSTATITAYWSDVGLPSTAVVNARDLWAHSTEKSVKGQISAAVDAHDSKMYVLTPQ

SMILES	activity change, negative = inhibition
O=C(CCCN1CCC(O)(c2ccc(Cl)cc2)CC1)c1ccc(F)cc1	-1.98% (inactive)
COc1ccc(Cc2nccc3cc(OC)c(OC)cc23)cc1OC	-2.91% (inactive)
CN[C@H]1CC[C@@H](c2ccc(Cl)c(Cl)c2)c2ccccc21	-1.65% (inactive)
NC(=O)OCC(COC(N)=O)c1ccccc1	-1.43% (inactive)
Cc1cn[nH]c1	1.91% (inactive)
O=c1[nH]cc(F)c(=O)[nH]1	0.37% (inactive)
Cn1ccc2cc3c(cc21)CCN3C(=O)Nc1cccnc1	-2.03% (inactive)
COc1cc(Cc2cnc(N)nc2N)cc(OC)c1OC	-1.43% (inactive)
